Measured values reported in PubChem BioAssay (NCATS).
Inconclusive results are not listed. Where a call stands in place of a potency, no number is given. Values without a mark were called inactive. The source made the active and inactive calls. Calls follow the shape of the dose curve; as a rule, active = well fitted curve in the direction sought with a large enough effect; inconclusive = small, poorly fitted or top-dose-only effect, or another doubt; inactive = no such curve, though single readings can be large; an effect the other way counts as inactive or inconclusive.

Columns and labels:
[1] = target: Rap guanine nucleotide exchange factor 3 (Homo sapiens) (UniProt O95398); test: Confirmatory qHTS for antagonist of cAMP-regulated guanine nucleotide exchange factor 3 (EPAC1) (AID 1645880); also: nearly all actives have a fitted effect of over 55% in size; also: potency is read from the fitted curve at half-maximal effect
Outline: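 Released BODIPY-GDP fluoresces less than Rap1-bound BODIPY-GDP; the signal is followed at 480/540 nm at 5-min intervals over 30 min, after 5 min at room temperature. Reactions contain 100 nM EPAC1, 250 nM RAP1B-BODIPY-GDP and 50 uM GDP; results are normalized to ATA and DMSO.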

[2] = target: Rap guanine nucleotide exchange factor 3 (Homo sapiens) (UniProt O95398); test: Confirmatory qHTS for agonist of cAMP-regulated guanine nucleotide exchange factor 3 (EPAC1) (AID 1645881); also: nearly all actives have a fitted effect of over 75% in size; also: potency is read from the fitted curve at half-maximal effect;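 as to activation: EPAC1 catalysed release of BODIPY-GDP from Rap1B seen as fluorescence loss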
[3] = target: Rap guanine nucleotide exchange factor 4 (Homo sapiens) (UniProt Q8WZA2); test: Confirmatory qHTS for agonist of cAMP-regulated guanine nucleotide exchange factor 4 (EPAC2) (AID 1645884);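 also: nucleotide exchange releases bodipy-GDP from Rap1 and this lowers its fluorescence; nearly all actives have a fitted effect of over 65% in size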; also: potency is read from the fitted curve at half-maximal effect
[4] = target: Rap guanine nucleotide exchange factor 4 (Homo sapiens) (UniProt Q8WZA2); test: Confirmatory qHTS for antagonist of cAMP-regulated guanine nucleotide exchange factor 4 (EPAC2) (AID 1645885); also: nearly all actives have a fitted effect of over 25% in size; also: potency is read from the fitted curve at half-maximal effect
[5] = target: Rap guanine nucleotide exchange factor 3 (Homo sapiens) (UniProt O95398); test: Counterscreen qHTS for antagonist of cAMP-regulated guanine nucleotide exchange factor 3 (EPAC1) (AID 1645888)
Outline: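 Measured: fluorescence of BODIPY-GDP bound to Rap1B, which falls as exchange proceeds. Conditions include 50 uM competing GDP, 5 and 30 min reads, and a later cAMP challenge for antagonist detection.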

Rap guanine nucleotide exchange factor 4 (Homo sapiens), sequence (Q8WZA2 whole entry, looked up): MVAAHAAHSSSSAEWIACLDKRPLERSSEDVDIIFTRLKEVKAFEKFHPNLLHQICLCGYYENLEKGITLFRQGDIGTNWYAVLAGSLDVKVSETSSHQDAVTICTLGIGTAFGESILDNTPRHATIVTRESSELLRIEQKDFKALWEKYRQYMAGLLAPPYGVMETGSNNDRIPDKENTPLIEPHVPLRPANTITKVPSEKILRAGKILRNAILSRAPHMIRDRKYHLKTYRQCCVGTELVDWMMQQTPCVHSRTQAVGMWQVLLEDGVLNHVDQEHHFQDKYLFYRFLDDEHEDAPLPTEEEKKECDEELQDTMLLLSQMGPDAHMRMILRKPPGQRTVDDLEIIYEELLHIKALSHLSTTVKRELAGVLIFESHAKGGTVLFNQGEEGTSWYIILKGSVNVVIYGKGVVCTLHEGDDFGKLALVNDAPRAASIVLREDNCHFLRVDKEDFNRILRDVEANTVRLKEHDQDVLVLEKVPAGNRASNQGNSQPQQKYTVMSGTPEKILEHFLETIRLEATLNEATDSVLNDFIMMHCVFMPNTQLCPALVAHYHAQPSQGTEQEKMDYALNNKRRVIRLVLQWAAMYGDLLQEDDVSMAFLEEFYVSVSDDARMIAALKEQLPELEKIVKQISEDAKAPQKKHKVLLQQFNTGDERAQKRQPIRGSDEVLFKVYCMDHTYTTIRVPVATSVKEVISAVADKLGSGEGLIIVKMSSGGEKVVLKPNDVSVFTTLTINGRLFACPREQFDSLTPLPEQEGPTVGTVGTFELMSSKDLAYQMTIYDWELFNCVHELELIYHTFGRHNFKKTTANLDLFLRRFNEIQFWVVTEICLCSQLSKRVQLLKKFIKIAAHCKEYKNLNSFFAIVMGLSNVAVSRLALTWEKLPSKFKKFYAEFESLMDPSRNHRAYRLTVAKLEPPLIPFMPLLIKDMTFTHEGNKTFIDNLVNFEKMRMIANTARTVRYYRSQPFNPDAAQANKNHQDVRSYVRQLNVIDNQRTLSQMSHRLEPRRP
Rap guanine nucleotide exchange factor 3 (Homo sapiens), sequence (O95398 whole entry, looked up): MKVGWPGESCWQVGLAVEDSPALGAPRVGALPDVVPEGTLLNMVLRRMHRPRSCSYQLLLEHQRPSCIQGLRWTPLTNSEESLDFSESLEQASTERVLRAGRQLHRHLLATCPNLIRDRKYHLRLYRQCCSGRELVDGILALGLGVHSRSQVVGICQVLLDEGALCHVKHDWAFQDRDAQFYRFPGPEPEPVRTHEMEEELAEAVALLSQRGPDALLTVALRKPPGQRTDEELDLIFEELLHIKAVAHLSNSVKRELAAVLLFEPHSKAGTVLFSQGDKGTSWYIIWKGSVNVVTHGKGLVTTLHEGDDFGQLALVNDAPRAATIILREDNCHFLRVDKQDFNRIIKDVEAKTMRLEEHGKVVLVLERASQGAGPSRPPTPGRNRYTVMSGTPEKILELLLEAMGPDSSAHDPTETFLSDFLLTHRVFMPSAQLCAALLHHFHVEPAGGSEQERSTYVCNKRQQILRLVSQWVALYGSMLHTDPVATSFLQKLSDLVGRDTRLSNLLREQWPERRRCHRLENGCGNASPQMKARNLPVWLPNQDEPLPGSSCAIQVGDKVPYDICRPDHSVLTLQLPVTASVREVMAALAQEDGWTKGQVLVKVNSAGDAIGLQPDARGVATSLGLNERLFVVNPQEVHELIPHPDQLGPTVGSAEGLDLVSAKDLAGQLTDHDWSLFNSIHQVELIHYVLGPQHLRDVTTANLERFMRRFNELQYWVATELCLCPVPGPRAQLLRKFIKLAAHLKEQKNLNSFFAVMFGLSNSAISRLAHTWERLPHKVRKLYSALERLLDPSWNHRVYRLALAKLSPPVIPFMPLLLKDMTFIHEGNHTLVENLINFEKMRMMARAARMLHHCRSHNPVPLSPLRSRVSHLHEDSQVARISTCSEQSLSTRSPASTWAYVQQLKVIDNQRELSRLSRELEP

SMILES | Potency [1] | Potency [2] | Potency [3] | Potency [4] | Potency [5] | activation [3] | activity change, negative = inhibition [5] | outcome [4]
O=C(O)c1ccccc1NS(=O)(=O)c1ccc(NN=Cc2ccc(F)cc2)c([N+](=O)[O-])c1 | 26.9 µM (active) | inactive | inactive | inactive | inactive |  |  | 
Cc1cccc(N=C2NC(=O)/C(=C/C=C/c3ccco3)S2)c1C | 9.53 µM (active) | inactive | inactive | inactive | inactive |  |  | 
Cc1cc(C)c(NC(=O)Cn2c(=O)n(Cc3ccc(C(=O)NCc4ccco4)cc3)c(=O)c3sccc32)c(C)c1 | 75.7 µM (active) | inactive | inactive | inactive | inactive |  |  | 
N#C/C(=C\c1ccc(C(=O)O)cc1)c1nc2sc3c(c2c(=O)[nH]1)CCCC3 | inactive | inactive |  | inactive |  | 10.5% [at 17.1 µM, percent relative to cAMP agonist control] | 7.93% [at 30.8 µM] | 
O=C1CNC(=O)c2c(nc3n2CCC3)N1 | inactive | inactive | inactive | inactive | inactive |  |  | 
O=C(c1ccco1)N(CCC(c1ccccc1)c1ccco1)Cc1ccco1 (stereo not given) | 75.7 µM (active) | inactive | inactive | inactive | inactive |  |  | 
Cc1ccc2nc(NC(=O)CSc3nc(=O)n(CCCN(C)C)c4c3CCC4)sc2c1 | inactive | inactive |  | inactive |  | 2.81% [at 17.1 µM, percent relative to cAMP agonist control] | -5.22% [at 30.8 µM] | 
C=CCOc1ccc(C=NNc2ccc(S(=O)(=O)Nc3ccccc3C(=O)O)cc2[N+](=O)[O-])cc1OC | 7.57 µM (active) | inactive | inactive | inactive | inactive |  |  | 
CS(=O)(=O)Nc1ccc(C2=NN(C(=O)c3cccc(F)c3)C(c3cccs3)C2)cc1 (stereo not given) | inactive | inactive | inactive | inactive | inactive |  |  | 
Cc1sc(NC(=O)C2=COCCO2)nc1-c1ccc(Cl)cc1 | inactive | inactive | inactive | inactive | inactive |  |  | 
CCOc1c(Cl)cc(Cl)cc1CNCCSc1nnnn1C | inactive | inactive | inactive | inactive | inactive |  |  | 
Cc1ccc2oc(=O)c3cnn(CC(=O)NCCCOC(C)C)c3c2c1 | inactive | inactive | inactive | inactive | inactive |  |  | 
CC(=C\c1ccccc1)/C=C1/SC(=S)N(CCCC(=O)O)C1=O | 84.9 µM (active) | inactive | inactive | inactive | inactive |  |  | 
COc1ccc(C(NC(C)=O)c2cc(Cl)c3cccnc3c2O)cc1 (stereo not given) | inactive | inactive |  | inactive |  | 3.14% [at 17.1 µM, percent relative to cAMP agonist control] | -6.93% [at 30.8 µM] | 
COc1ccc(NC(=O)COc2ccccc2C#N)c(S(=O)(=O)N2CCCCC2)c1 | inactive | inactive | inactive | inactive | inactive |  |  | 
NS(=O)(=O)c1cc(C(=O)NC2CCSc3ccccc32)ccc1Cl (stereo not given) | 13.5 µM (active) | inactive | inactive | 30.1 µM (active) | inactive |  |  | 
Cc1cccc(Nc2c([N+](=O)[O-])c(=O)oc3ccccc23)c1 | inactive | inactive | inactive | inactive | inactive |  |  | 
CSc1nc2c(c(C(F)(F)F)n1)CC(C)CC2 (stereo not given) | inactive | inactive | inactive | inactive | inactive |  |  | 
Cc1cn2c(=O)cc(COC(=O)c3ccc(NC(=O)C(C)Oc4ccccc4)cc3)nc2s1 (stereo not given) | inactive | inactive | inactive | inactive | inactive |  |  | 
COc1ccc(N2CCN(C(c3ccccc3F)c3sc4nc(-c5ccco5)nn4c3O)CC2)cc1 (stereo not given) | inactive | inactive | inactive | inactive | inactive |  |  | 
CCOC(=O)Cn1c(-c2cccs2)cc2cc(Cl)ccc21 | inactive | inactive | inactive |  | inactive |  |  | inactive [at 12.7 µM]
NC(=O)c1cc2ccccc2o/c1=N\NC(=O)c1ccncc1 | inactive | inactive |  | inactive |  | 1.92% [at 17.1 µM, percent relative to cAMP agonist control] | -2.29% [at 30.8 µM] | 
COc1cccc(CNC(=O)CCC(=O)N2CC(C)Sc3ccccc32)c1 (stereo not given) | inactive | inactive | inactive | inactive | inactive |  |  | 
Cc1ccccc1OCCC(=O)OCC(=O)NC1CCCCC1 | inactive | inactive |  | inactive |  | 3.43% [at 17.1 µM, percent relative to cAMP agonist control] | 6.94% [at 30.8 µM] | 
CCOC(=O)c1sc(N2C(=O)C(O)=C(C(=O)c3ccco3)C2c2cccc([N+](=O)[O-])c2)nc1C (stereo not given) | 5.36 µM (active) | inactive | inactive | inactive | inactive |  |  | 
Cc1ccc(S(=O)(=O)N2CCC(C(=O)Nc3ccccc3N3CCCCC3)CC2)cc1C | inactive | inactive | inactive | inactive | inactive |  |  | 

SMILES | Potency [1] | Potency [2] | Potency [3] | Potency [4] | Potency [5] | activation [3] | activity change, negative = inhibition [5] | outcome [4]
C(=C\c1ccccc1)/CN1CCN(C(c2cc3ccccc3o2)c2nnnn2C2CCCC2)CC1 (stereo not given) | inactive | inactive |  | inactive |  | 0% [at 17.1 µM, percent relative to cAMP agonist control] | 19.5% [at 30.8 µM] | 
COc1ccc(-c2cc(OC(=O)c3ccc(Cl)cc3)c3c(C)oc(C)c3c(=O)c2)cc1 | 75.7 µM (active) | inactive | inactive | inactive | inactive |  |  | 
Cc1ccc(C(C)C)cc1OCC(=O)NC1CCCCCCC1 | inactive | inactive |  | inactive |  | -1.54% [at 17.1 µM, percent relative to cAMP agonist control] | -15.5% [at 30.8 µM] | 
Cc1ccc(C2=N/C(=C\c3c(C)nn(-c4ccccc4)c3N3CCCC3)C(=O)O2)cc1 | inactive | inactive | inactive | 15.1 µM (active) | inactive |  |  | 
COc1ccc(S(=O)(=O)N2CCOC23CCN(S(=O)(=O)c2cccs2)CC3)cc1 | inactive | inactive |  | inactive |  | 4.26% [at 17.1 µM, percent relative to cAMP agonist control] | -10.2% [at 30.8 µM] | 
CC1CN(S(=O)(=O)c2cccc(C(=O)Nc3ccccc3N3CCOCC3)c2)CC(C)O1 (stereo not given) | inactive | inactive |  | inactive |  | 3.24% [at 17.1 µM, percent relative to cAMP agonist control] | -5.5% [at 30.8 µM] | 
Clc1cccc(Cl)c1C1Nc2cccc3cccc(c23)N1 | inactive | inactive | inactive | inactive | inactive |  |  | 
CC1C/C(=C/c2cccn2C)C(=O)/C(=C/c2cccn2C)C1 (stereo not given) | 16.9 µM (active) | inactive | inactive | inactive | inactive |  |  | 
COC(=O)[C@@H]1C[C@@H](c2ccccc2)[C@H](C)C1(C)C | inactive | inactive | inactive | inactive | inactive |  |  | 
O=C(COC(=O)CNC(=O)c1ccc(Cl)cc1Cl)NCc1ccco1 | inactive | inactive |  | inactive |  | 5.36% [at 17.1 µM, percent relative to cAMP agonist control] | 9.24% [at 30.8 µM] | 
O=C(CCCC(=O)Nc1cccnc1)Nc1cccnc1 | inactive | inactive | inactive | inactive | inactive |  |  | 
CC(SC1=NCCN1S(=O)(=O)c1ccc(F)cc1)c1ccccc1 (stereo not given) | inactive | inactive | inactive | 12 µM (active) | inactive |  |  | 
CN(C)C(=O)c1cccc(-c2cnc3c(NC=O)cc(-c4ccc(F)cc4)cn23)c1 | inactive | inactive | inactive | inactive | inactive |  |  | 
COc1ccc(-c2n[nH]c3c2C(c2ccc(Cl)cc2Cl)NC3=O)cc1 (stereo not given) | inactive | inactive | inactive | inactive | inactive |  |  | 
CN(c1ccc(C(=O)NCc2ccc3c(c2)OCO3)cc1)S(=O)(=O)c1ccccc1 | inactive | inactive | inactive | inactive | inactive |  |  | 
CCN(CC(=O)Nc1c(F)cccc1F)C(=O)CCc1nc2sc3c(c2c(=O)[nH]1)CCCC3 | 75.7 µM (active) | inactive | inactive | inactive | inactive |  |  | 
C/C(=N\NC(=O)c1cc2ccccc2cc1O)c1cc2ccccc2o1 | 37.9 µM (active) | inactive | inactive | inactive | inactive |  |  | 
O=C(c1ccccc1)c1ccc2nc(-c3ccco3)c(-c3ccco3)nc2c1 | 4.78 µM (active) | inactive | inactive | inactive | inactive |  |  | 
CCN(CC)c1ccc2cc(-c3nc(-c4ccccc4F)no3)c(=O)oc2c1 | inactive | 50.1 µM (active) | 5.01 µM (active) | 4.78 µM (active) | inactive |  |  | 
CC/C(=N/NC(=O)c1ccc2c(c1)OCO2)c1ccccc1O | 15.1 µM (active) | inactive | inactive | inactive | inactive |  |  | 
CC(=O)N1N=C(N)SC1c1ccc(Cl)c(Cl)c1 (stereo not given) | inactive | inactive |  | inactive |  | -0.153% [at 17.1 µM, percent relative to cAMP agonist control] | -0.904% [at 30.8 µM] | 
O=C(O)c1cccc(NC(=O)c2cn(-c3ccccc3)nc2-c2cc3ccccc3o2)c1 | 50.1 µM (active) | inactive |  | inactive |  | 0.161% [at 17.1 µM, percent relative to cAMP agonist control] | -4.75% [at 30.8 µM] | 
Nc1c(-c2nc(-c3cccs3)no2)nnn1-c1cccc(Cl)c1 | inactive | inactive | inactive |  | inactive |  |  | inactive [at 12.7 µM]
COc1ccc(C(Sc2ccccc2)c2ccccc2)cc1OC (stereo not given) | inactive | inactive | inactive | 21.3 µM (active) | inactive |  |  | 
Cc1ccc(N(Cc2cccs2)C(=O)c2ccccc2)cc1 | inactive | inactive | inactive | inactive | inactive |  |  | 
